Screening data as filed in PubChem BioAssay.
PLK1 PBD inh = qHTS for Inhibitors of PLK1-PDB (polo-like kinase 1 - polo-box domain): Primary Screen; actives 2.8% (n = 360,000); Plk1 PBD binding of FITC phosphopeptide, fluorescence polarization; Potency, µM, inactives show max response, negative = inhibition, most hits filed as inhibitors; AID 720504, 2013; also: potency is read from the fitted curve at half-maximal effect; series mostly up to about 57 µM; % is scaled to controls: 0 for no effect and ±100 for the full control effect; nearly all actives have a fitted effect of over 65% in size
Target sequence (P53350 whole entry, looked up, the tested form may be a part): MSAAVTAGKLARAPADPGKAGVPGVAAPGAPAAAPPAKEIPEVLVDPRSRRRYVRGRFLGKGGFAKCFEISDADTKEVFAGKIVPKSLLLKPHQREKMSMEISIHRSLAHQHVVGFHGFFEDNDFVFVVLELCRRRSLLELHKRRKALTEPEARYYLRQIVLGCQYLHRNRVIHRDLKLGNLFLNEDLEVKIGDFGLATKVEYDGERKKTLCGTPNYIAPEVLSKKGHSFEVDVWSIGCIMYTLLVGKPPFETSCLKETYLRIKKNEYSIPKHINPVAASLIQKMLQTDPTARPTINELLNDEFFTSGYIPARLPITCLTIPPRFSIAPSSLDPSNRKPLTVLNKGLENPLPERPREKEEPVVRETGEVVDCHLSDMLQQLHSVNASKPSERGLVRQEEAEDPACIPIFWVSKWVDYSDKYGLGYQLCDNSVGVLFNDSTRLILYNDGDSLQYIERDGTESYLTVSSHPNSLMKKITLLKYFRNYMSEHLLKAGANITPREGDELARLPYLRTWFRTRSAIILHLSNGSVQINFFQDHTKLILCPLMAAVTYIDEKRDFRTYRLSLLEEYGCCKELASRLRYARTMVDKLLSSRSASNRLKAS
HP1b chromo inh = HTS for Inhibitors of HP1-beta Chromodomain Interactions with Methylated Histone Tails; actives 0.56% (n = 390,000); Potency, µM (doses to about 114 µM), for the others: top-dose activity change, negative = inhibition, most hits filed as inhibitors; AlphaScreen HP1-beta / biotin-H3K9me3 peptide binding; AID 540317, 2011; also: potency is read from the fitted curve at half-maximal effect; nearly all actives have a fitted effect of over 70% in size
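HP1-beta protein (50 nM final) preincubated 30 min at room temperature with biotinylated H3(1-18)K9me3 peptide (50 nM) in PBS pH 7.4, 0.01% Tween-20, then compound added for 30 min. AlphaScreen streptavidin donor/nickel chelate acceptor beads (10 ug/mL final), 30 min dark, luminescence read.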
PI5P4Ka inh = qHTS for Inhibitors of phosphatidylinositol 5-phosphate 4-kinase (PI5P4K); AID 652105, 2013; Phosphatidylinositol 5-phosphate 4-kinase type-2 alpha (Homo sapiens), P48426; max response, %; actives 1.2% (n = 330,000); PI5P4Kalpha enzyme, ADP-Glo luminescence, 60 min; stronger effect = lower value; active = max response of -50% or lower; inconclusive = between -30% and -50%; inactive = -30% or higher; also: value at the top dose of about 77 µM; % is scaled to controls: 0 for no effect and ±100 for the full control effect
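Luminescence from ADP-Glo served as readout of PI5P4Kalpha activity in a qHTS format. Reaction: enzyme, substrate, compound, ATP at 5 microM final, 60 min at RT.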
BAZ2B block = qHTS Assay for Inhibitors of BAZ2B; Bromodomain adjacent to zinc finger domain protein 2B (Homo sapiens), Q9UIF8; AlphaScreen BAZ2B-H3K14Ac peptide displacement; Potency, µM (titrated, usually from 114 µM), for inactives: at the top dose activity change, negative = inhibition, hits mostly inhibitors; actives 4.4% (n = 360,000); AID 504333, 2011; also: potency is read from the fitted curve at half-maximal effect; % is scaled to controls: 0 for no effect and ±100 for the full control effect; nearly all actives have a fitted effect of over 60% in size
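BAZ2B 50 nM plus b-H3(5-23)K14Ac 50 nM, PBS pH 7.4/0.01% Tween-20, 30 min RT; compound added (max 110 uM), 30 min RT; streptavidin donor/Ni-chelate acceptor beads 10 ug/mL final, 20 min dark; AlphaScreen read.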
JMJD2A Tudor inh = qHTS Assay for Inhibitors of JMJD2A-Tudor Domain; Lysine-specific demethylase 4A (Homo sapiens), O75164; AID 504339, 2011; AlphaScreen JMJD2A-Tudor / H3K4me3 peptide binding; actives 4.4% (n = 390,000); Potency, µM (highest dose often 114 µM), for inactives: at the top dose activity change, negative = inhibition, usual class: inhibitors; also: potency is read from the fitted curve at half-maximal effect; % is scaled to controls: 0 for no effect and ±100 for the full control effect; nearly all actives have a fitted effect of over 50% in size
G9a inh = qHTS Assay for Inhibitors of Histone Lysine Methyltransferase G9a. Histone-lysine N-methyltransferase EHMT2 (Homo sapiens), Q96KQ7. G9a H3K9 monomethylation, AlphaScreen, 2 h. Potency, µM (doses to about 102 µM), for the others: top-dose activity, negative = inhibition, hits mostly inhibitors. actives 8.8% (n = 350,000). AID 504332, 2011; also: potency is read from the fitted curve at half-maximal effect; % is scaled to controls: 0 for no effect and ±100 for the full control effect; nearly all actives have a fitted effect of over 75% in size
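AlphaScreen read-out: biotin-H3K9 peptide (500 nM) methylation by 20 nM enzyme with 20 uM SAM, 2 h at room temperature after 15 min compound preincubation; anti-monomethyl H3K9 antibody plus donor/acceptor beads, 10 min dark.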
Numbers without * were called inactive; ? = inconclusive; . = no result given; ! = not active in a repeat; [ ] = another dose, or the depositor's remark. A selection: hits, their analogues and other compounds. The true share with any hit is near 12%. Unless noted, calls follow the shape of the dose curve; as a rule, active = well fitted curve in the direction sought with a large enough effect; inconclusive = small, poorly fitted or top-dose-only effect, or another doubt; inactive = no such curve, though single readings can be large; an effect the other way counts as inactive or inconclusive.

SMILES | PLK1 PBD inh | HP1b chromo inh | PI5P4Ka inh | BAZ2B block | JMJD2A Tudor inh | G9a inh
CN(C)[C@@H]1C(=O)C(C(N)=O)=C(O)[C@@]2(O)C(=O)C3=C(O)c4c(O)ccc(Cl)c4[C@@](C)(O)[C@H]3C[C@@H]12 | -15.1% | 18.4% | -19.3 | 17.8µM* | 56.2µM* | ?
N[C@@H](Cn1oc(=O)[nH]c1=O)C(=O)O | -1.0% | -7.5% | 4.1 | . | 3.98µM* | 10µM*!
CC(C)Oc1ccc(C(=O)Nc2ccc3c(c2)CCCN3C(=O)c2cccs2)cc1 | . | -14.5% | . | -13.7% | ? | -14.8%[59 µM]
CC1=C/C(=N\NC(=S)NCCc2ccccc2)CC(C)(C)C1 | -5.9% | -11.4% | -3.2 | ? | 50.1µM* | 39.8µM*
CN(C)[C@@H]1C(=O)C(C(N)=O)=C(O)[C@@]2(O)C(=O)C3=C(O)c4c(O)cccc4[C@@](C)(O)C3C[C@@H]12 (some centres undefined) | -14.5% | 5.3% | -11.0 | 25.1µM* | 10µM* | 10µM*
CCn1cnc2c(Nc3cccc(Cl)c3)nc(N[C@@H]3CCCC[C@@H]3N)nc21 | . | . | . | . | . | 11.3%[12.7 µM]
O=C(Oc1ccccc1)N1CCC[C@@]2(CCN(Cc3cc(C(F)(F)F)cc(C(F)(F)F)c3)C2)C1 | . | . | . | . | . | -1.3%[12.7 µM]
CCOC(=O)Cc1[nH]nc2c1C(c1ccoc1)C(C#N)=C(N)O2 (centres undefined) | ? | 38.2% | . | -31.2% | -18.0% | 16.1%[59 µM]
CN(C)C1C(=O)C(C(N)=O)C(=O)C2(O)C(=O)C3C(=O)c4c(O)cccc4C(C)(O)C3C(O)C12 (centres undefined) | . | . | . | . | . | 3.55µM*
Nc1c(C(=O)NCc2ccco2)c2nc3ccccc3nc2n1Cc1ccc(F)cc1 | 26.7µM* | 5.8% | ? | 1.6% | 2.7%[11.4 µM] | 6.2%[12.7 µM]
O=C(NCNC(=O)N[C@H]1C(=O)NC(=O)N1CO)N[C@H]1C(=O)NC(=O)N1CO | . | . | . | . | . | 31.3%[21.5 µM]
Cc1cc(NC(=O)c2cc(-c3cccc(Cl)c3)on2)nn1Cc1ccc(Cl)cc1 | . | 26.6% | . | ? | 6.8% | ?
C[C@H](N)[C@@H](O)c1ccccc1 | . | . | . | . | . | 27.8%[21.5 µM]
CC(=O)OC1CC2C(C)(C)C(O)C=C[C@@]2(C)C2CC[C@]3(C)C(=CC(=O)OC3c3ccoc3)[C@]12C (some centres undefined) | . | . | . | . | . | -18.9%[2.33 µM]
COc1cc(O)cc2c1cc([N+](=O)[O-])c1c(C(=O)O)cc3c(c12)OCO3 | -12.0% | 0.4% | ? | . | -34.7% | .
O=c1oc2ccccc2c(O)c1Cc1c(O)c2ccccc2oc1=O | . | . | . | . | . | 25.0%[21.5 µM]
CCN(c1ccc(C(O)(C(=O)OC)C(F)(F)F)cc1)S(=O)(=O)c1ccccc1 (centres undefined) | 26.7µM* | -13.5% | 0.6 | 2.2% | 9.9%[11.4 µM] | -4.3%[59 µM]
O=C(c1ccc(F)cc1)N1CCC(N2CCCCCC2)CC1 | -6.4% | ? | -0.7 | 50.1µM* | ? | 17.8µM*
Cn1c(=O)n(C)c2cc(CNCCc3ccccc3F)ccc21 | . | 29.4% | . | ? | -21.9% | -23.6%[59 µM]
CCCCC(=O)c1c(O)c2ccccc2oc1=O | -6.7% | 18.7% | 3.7 | -11.5% | ? | 44.7µM*
Nc1c(C(=O)NCc2ccco2)c2nc3ccccc3nc2n1CCN1CCOCC1 | -8.2% | 58.8% | . | 8.4% | -9.6% | 50.1µM*
COc1ccc(NC(=O)Cn2c(=O)c3cccn3c3ccccc32)cc1Cl | . | 41.7% | . | 0.6% | 6.2% | 1.7%[59 µM]
c1ccc(CCNCc2ccccc2)cc1 | 1.8% | 14.8% | -5.9 | 2.8% | -9.0% | 5.7%
CN(C)[C@@H]1C(=O)C(C(N)=O)=C(O)[C@@]2(O)C(=O)C3=C(O)c4c(O)cccc4[C@@](C)(O)[C@H]3[C@H](O)[C@@H]12 | 5.32µM* | 3.98µM*! | -84.9* | 2.82µM* | 1.41µM*! | 11.2µM*
